In general, inhibition refers to the drop in the measured response relative to a control, in per cent.

Screen size: about 340,000 compounds; about 1,200 (0.35%) were called active. Cut-off read from the data, not from the text of the source: active = inhibition above about 50% (passing the limit was not always enough); inconclusive = no clear call, values can overlap the other calls; inactive = below about 31%. What follows is part of a selection rich in actives, with near analogues and random picks from the rest.

Results on 25 compounds are retold here after PubChem BioAssay AID602346 (Broad Institute, 2012).

The experiment in a line: blockers of Vif multimerization in cells – imaging, HEK293T, single point, primary screen (AID 602346). Conditions: Vif self-association by quenched fluorescence, 24 h, at 7.49 µM, stronger effect = higher value.
As for `Cc1ccccc1OS(=O)(=O)c1cccc([N+](=O)[O-])c1`, the inhibition is -0.237% (inactive).

With `COc1cccc(CNC(=O)c2nnn(CC(=O)Nc3cc(C)ccc3C)c2N)c1`, the inhibition is 9.65% (inactive). The figure for `C[C@H]([C@@H](O)[C@@H](O)[C@@H](C)C(C)(C)C)[C@H]1CC[C@H]2C3CC[C@H]4C[C@H](OS(=O)(=O)O)[C@@H](OS(=O)(=O)O)C[C@]4(C)[C@H]3CC[C@]12C` (stereo not given in full) is 9.95% (inactive); for `CCCCC(=O)N(C)c1c(CC)nc2c(OCc3ccc(Cl)cc3Cl)cccn12` it is 1.33% (inactive); for `Cn1c(N)cc(-c2ccc(F)cc2)c(C#N)c1=O` it is -9.36% (inactive). For `COc1cccc(CNc2nc(NCc3ccccc3OC)nc3ccsc23)c1`, the inhibition is -2.52% (inactive). As to `C[C@@H]1CN([C@H](C)CO)S(=O)(=O)c2ccc(C#C[C@@H](C)O)cc2O[C@@H]1CN(C)Cc1ccc(-c2ccccc2)cc1`, the inhibition was -0.002% (inactive).

In the case of `CCN1C(=O)c2cccc3c(S(=O)(=O)Nc4ccccc4O)ccc1c23`, the inhibition is 112% (active). The figure for `COc1cccc(-c2cnc(OC(C)(C)C)nc2OC(C)(C)C)c1` is -0.006% (inactive).

In the case of `CC1(C)CC(=O)C=C(NC2CC(C)(C)NC(C)(C)C2)C1`, the inhibition was 65.2% (active). As for `Cc1cc(=O)[nH]c(SCC(=O)Nc2ccc(Br)cc2)n1`, the inhibition was -3.77% (inactive). The figure for `COc1cncc(-c2cnc3sc(NCCc4ccccn4)nn23)c1` is -4.71% (inactive); for `O=C(NC1=CC(=O)c2ccccc2C1=O)c1ccccc1` it is 120% (active). With `O=C(CCc1ccc(O)cc1)NN=Cc1cc(Br)ccc1O`, the inhibition is -6.15% (inactive). The figure for `CC(OC(=O)c1ccc(Cl)cc1O)C(=O)NCCC1=CCCCC1` (stereo not given) is 11.7% (inactive); for `O=C(NC(c1ccc(-c2ccccc2)cc1)c1cnccn1)C1CCN(CCOc2ccc(Cl)cc2Cl)CC1` (stereo not given) it is 4.85% (inactive); for `O=C(c1ccc(CS(=O)Cc2ccccc2Cl)o1)N1CCN(c2ccccc2)CC1` (stereo not given) it is 2.07% (inactive). `CC(C)c1cc(N=O)cc(C(C)C)c1O`: the inhibition is 3.46% (inactive). On to `COc1ccc(OC)c(NC(=O)C2(C)CCN2C(=O)Cc2ccccc2)c1` (stereo not given), for which the inhibition was 2.75% (inactive). Regarding `Cc1ccc(C)c(N2CCN(S(=O)(=O)c3ccc4c(c3)oc(=O)n4C)CC2)c1`, the inhibition was -13.1% (inactive). The figure for `COc1ccc(NC(=O)c2cn(-c3ccccc3)nc2SC)cc1` is -9.63% (inactive). The figure for `NC(=S)NN=Cc1ccc(OC(=O)COc2cc(Cl)c(Cl)cc2Cl)cn1` is 4.39% (inactive); for `NC(c1ccccc1)c1csc(NC(=O)Nc2cccc(C(F)(F)F)c2)n1` (stereo not given) it is 4.85% (inactive); for `CN(C)C(=O)c1cc(Br)ccc1Cl` it is 102% (active).

In the case of `O=C(NCCOc1ccccc1)N1[C@H]2CC[C@@H]1C=C(c1ccc(F)cc1OCc1ccccc1)C2`, the inhibition is -2.23% (inactive).
